Screening data (PubChem BioAssay)
The full list was thinned out, with hits kept by preference.
Pf apPOL block – Pf-apPOL inhibitors, biochemical, fluorescence. Plasmodium falciparum apicoplast DNA polymerase (apPOL). Recombinant Pf-apPOL, molecular beacon fluorescence, 1.5 h. inhibition, % at 10 µM. 0.25% of 210,000 active. AID 1794808, 2022
mHTT-CaM PPI inh – mutant huntingtin-calmodulin interaction inhibitors – biochemical, AlphaScreen, primary screen; inhibition, % at 15 µM; 3.6% of 190,000 active; AlphaScreen His-mHTT/GST-CaM binding, luminescence;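 further: 0% = both proteins with DMSO and 100% = one protein alone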
Target sequence (P42858 whole entry, looked up, stated change not applied): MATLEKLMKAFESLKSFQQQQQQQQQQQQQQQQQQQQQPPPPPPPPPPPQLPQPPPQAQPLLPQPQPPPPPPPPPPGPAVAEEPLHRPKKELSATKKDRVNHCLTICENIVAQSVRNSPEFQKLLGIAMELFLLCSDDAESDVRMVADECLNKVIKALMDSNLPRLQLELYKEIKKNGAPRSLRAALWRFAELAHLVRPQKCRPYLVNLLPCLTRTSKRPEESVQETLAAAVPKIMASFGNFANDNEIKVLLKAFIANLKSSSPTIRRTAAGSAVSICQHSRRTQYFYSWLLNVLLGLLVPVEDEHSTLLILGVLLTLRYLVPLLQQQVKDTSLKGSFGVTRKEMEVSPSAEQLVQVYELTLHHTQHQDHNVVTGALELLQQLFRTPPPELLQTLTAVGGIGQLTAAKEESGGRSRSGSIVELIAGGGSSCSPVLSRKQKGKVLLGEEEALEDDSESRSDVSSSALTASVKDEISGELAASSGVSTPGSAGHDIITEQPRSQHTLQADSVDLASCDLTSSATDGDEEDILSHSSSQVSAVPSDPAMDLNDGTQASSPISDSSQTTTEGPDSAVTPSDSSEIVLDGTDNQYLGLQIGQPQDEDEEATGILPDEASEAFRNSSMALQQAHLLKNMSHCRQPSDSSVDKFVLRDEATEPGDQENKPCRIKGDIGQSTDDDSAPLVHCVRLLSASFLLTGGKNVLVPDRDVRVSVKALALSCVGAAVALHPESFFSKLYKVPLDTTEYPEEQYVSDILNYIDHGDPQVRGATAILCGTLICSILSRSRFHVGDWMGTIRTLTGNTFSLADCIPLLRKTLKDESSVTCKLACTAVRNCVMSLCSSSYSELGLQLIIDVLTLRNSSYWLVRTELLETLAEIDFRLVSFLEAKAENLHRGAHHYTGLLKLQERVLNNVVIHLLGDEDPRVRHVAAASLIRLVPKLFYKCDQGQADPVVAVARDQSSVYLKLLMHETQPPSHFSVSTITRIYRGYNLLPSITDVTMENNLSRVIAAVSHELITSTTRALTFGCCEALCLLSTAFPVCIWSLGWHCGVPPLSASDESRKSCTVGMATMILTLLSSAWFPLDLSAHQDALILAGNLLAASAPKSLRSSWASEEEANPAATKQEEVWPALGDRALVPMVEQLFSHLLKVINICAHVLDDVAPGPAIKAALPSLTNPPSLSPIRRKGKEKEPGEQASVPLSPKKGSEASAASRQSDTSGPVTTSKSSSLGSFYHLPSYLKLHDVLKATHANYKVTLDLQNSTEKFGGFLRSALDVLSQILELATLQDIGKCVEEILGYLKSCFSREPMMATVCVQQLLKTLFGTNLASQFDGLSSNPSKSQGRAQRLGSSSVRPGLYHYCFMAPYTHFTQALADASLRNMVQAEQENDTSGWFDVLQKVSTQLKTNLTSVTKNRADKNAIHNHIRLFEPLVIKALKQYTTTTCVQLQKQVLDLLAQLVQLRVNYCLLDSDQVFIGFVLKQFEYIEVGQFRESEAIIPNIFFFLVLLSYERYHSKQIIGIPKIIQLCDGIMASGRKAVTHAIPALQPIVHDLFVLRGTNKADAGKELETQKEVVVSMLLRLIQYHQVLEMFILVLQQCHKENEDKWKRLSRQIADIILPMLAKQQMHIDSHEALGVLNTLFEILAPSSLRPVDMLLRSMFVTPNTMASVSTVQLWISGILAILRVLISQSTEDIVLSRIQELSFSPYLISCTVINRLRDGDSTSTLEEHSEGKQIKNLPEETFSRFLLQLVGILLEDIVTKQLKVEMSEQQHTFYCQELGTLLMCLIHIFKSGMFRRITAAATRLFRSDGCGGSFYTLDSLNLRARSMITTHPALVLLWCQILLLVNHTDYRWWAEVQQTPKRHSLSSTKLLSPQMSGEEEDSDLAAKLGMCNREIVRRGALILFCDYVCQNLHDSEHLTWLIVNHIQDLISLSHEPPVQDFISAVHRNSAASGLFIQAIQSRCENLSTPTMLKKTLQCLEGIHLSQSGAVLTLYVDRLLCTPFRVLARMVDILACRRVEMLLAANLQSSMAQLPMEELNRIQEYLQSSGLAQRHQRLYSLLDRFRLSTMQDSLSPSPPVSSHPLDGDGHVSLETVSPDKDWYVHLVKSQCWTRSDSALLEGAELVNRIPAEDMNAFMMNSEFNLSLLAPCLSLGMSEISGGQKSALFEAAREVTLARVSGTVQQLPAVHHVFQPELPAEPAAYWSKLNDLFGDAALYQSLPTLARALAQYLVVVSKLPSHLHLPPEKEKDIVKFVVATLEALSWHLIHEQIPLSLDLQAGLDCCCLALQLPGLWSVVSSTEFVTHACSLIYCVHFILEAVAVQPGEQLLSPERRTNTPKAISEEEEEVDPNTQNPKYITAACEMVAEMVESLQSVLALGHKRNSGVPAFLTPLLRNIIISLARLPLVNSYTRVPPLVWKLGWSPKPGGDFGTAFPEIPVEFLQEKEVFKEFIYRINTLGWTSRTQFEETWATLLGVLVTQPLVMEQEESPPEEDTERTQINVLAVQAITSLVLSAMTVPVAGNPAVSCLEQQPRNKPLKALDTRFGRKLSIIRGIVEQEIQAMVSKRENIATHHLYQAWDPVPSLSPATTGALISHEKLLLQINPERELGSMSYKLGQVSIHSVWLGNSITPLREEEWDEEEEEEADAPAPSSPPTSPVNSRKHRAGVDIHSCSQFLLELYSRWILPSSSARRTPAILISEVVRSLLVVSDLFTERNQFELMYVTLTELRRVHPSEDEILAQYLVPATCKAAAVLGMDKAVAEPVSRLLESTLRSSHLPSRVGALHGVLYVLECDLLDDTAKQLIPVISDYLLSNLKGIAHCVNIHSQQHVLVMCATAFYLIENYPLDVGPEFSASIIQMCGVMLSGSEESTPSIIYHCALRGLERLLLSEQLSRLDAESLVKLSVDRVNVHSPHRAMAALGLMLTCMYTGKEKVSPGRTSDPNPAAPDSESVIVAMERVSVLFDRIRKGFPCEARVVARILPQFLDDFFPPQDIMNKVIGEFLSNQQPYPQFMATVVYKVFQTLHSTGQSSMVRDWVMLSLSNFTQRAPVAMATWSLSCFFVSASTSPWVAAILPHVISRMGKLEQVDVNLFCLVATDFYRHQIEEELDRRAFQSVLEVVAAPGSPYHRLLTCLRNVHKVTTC
Numbers without * were called inactive; . = not tested or not shown. No stated cut-off is given here; in the data, active means inhibition above about 50%; inactive means the rest.

SMILES | Pf apPOL block | mHTT-CaM PPI inh
O=C1/C(=C/c2cc([N+](=O)[O-])ccc2Cl)Sc2ccccc21 | 5 | 22
COc1cccc(C2C3=C(CC(C)(C)CC3=O)NC3=C2C(=O)c2ccccc23)c1OC (centres undefined) | -6 | 44
COc1ccc([C@H]2C[C@@H](n3cc(-c4ccc(F)cc4)nn3)[C@H](O)CN2Cc2cccs2)cc1 | 2 | -1
CC1=C(C(=O)Nc2ccccn2)C(c2ccc(OCc3ccccc3)cc2)n2nnnc2N1 (centres undefined) | 6 | 46
CCOc1cccc(N2C(=O)CC(N3CCN(c4ccc([N+](=O)[O-])cc4)CC3)C2=O)c1 (centres undefined) | -12 | -4
O=C(Nc1cccc2cccnc12)c1ccc(-n2ccnc2)nn1 | 5 | 61*
O=C1CCCC2=C1C(c1ccco1)C1=C(N2)c2ccccc2C1=O (centres undefined) | -2 | 26
CCOc1cc([N+](=O)[O-])cc(C=Nc2ccc(N3CCOCC3)cc2)c1O | -5 | 3
CC1(C)CC(=O)C2=C(C1)Nc1ccccc1NC2c1ccc(-c2ccc([N+](=O)[O-])cc2)o1 (centres undefined) | -1 | 73*
N=c1c(C(N)=S)cnc2ccccn12 | . | 2
COc1cccc(C(=O)N2CCN(c3cc(Cl)ccc3C)CC2)c1OC | 0 | 100*
CCn1cc(CN2CCC(C(=O)NCc3cccc(OC)c3)CC2)c2ccccc21 | -4 | 12
Cn1nc(-c2nc(-c3ccc(F)cc3)no2)c2c1CCN(C(=O)c1cc(F)ccc1F)C2 | 0 | 5
CC(Oc1ccc(Cl)cc1Cl)C(=O)Nc1cccc([N+](=O)[O-])c1 (centres undefined) | 0 | 12
CCOC(=O)c1csc(NC(=O)C2CCCN(c3cc(-n4cccn4)ncn3)C2)n1 (centres undefined) | -9 | 24
CCOC(=O)CC1(NC(=O)N2CC3CCCN3c3ccccc32)CCCCC1 (centres undefined) | -3 | 64*
COc1ccc(C)cc1NC(=O)N1CCc2c(c(COCc3ccc(C)cc3)nn2C)C1 | -4 | -4
Cc1ccc(C2CC(c3ccc(F)cc3)n3nnnc3N2)cc1 (centres undefined) | 7 | 0
O=C1OC(c2ccc(Br)cc2)=N/C1=C\c1coc2ccccc2c1=O | -1 | 0
COc1cc(/C=C2\C(=O)NN(c3cccc(Br)c3)C2=O)c([N+](=O)[O-])cc1OC | -2 | 18
CCOC(=O)/C=C1\CN(Cc2ccccc2)S(=O)(=O)c2ccc(C(F)(F)F)cc21 | 34 | 20
CCOc1ccc(C2C(N3C(=O)c4ccccc4C3=O)C(=O)N2c2ccc(C)cc2)cc1 (centres undefined) | -3 | 15
O=C(Nc1ccc(-c2ccc(NC(=O)Nc3cccnc3)cc2)cc1)Nc1cccnc1 | 3 | 10
O=C(c1cccc(F)c1)N1CCCC2(C1)Nc1ccccc1NC2=NC1CCCC1 (centres undefined) | -4 | 18
COc1ccc(NC(=O)CSc2nc3ccccc3o2)c([N+](=O)[O-])c1 | -6 | 11
SMILES | Pf apPOL block | mHTT-CaM PPI inh
Cn1c(SCc2ccc(Cl)cc2)nnc1-c1ccco1 | -8 | 4
Cc1cc(NS(=O)(=O)c2ccc(NC(=O)c3ccc(Cl)cc3Cl)cc2)nc(C)n1 | -2 | 5
Cn1cccc1/C=C1\CN(Cc2ccccc2)C/C(=C\c2cccn2C)C1=O | -4 | 99*
O=[N+]([O-])c1ccc2nc(/C=C/c3ccco3)[nH]c2c1 | 0 | 59*
O=C(CCc1csc(NC(=O)c2ccco2)n1)NCCc1ccc(F)cc1 | -1 | -9
Cc1ccc(/C=C/C2=NC(=C\c3ccccc3F)/C(=O)O2)cc1 | 1 | 35
Cc1ccc(N=Cc2cc3c(cc2[N+](=O)[O-])OCO3)c(C)c1 | 2 | 76*
CC(C)C(=O)NC(c1ccco1)c1cc([N+](=O)[O-])c2cccnc2c1O (centres undefined) | -19 | 100*
CC(=O)N/C(=C/c1ccc(Br)s1)C(=O)O | 0 | 1
COc1ccc(NC(=O)c2c(NC(=O)c3ccccc3Cl)sc3c2CCCC3)c(OC)c1 | -9 | 4
CCOc1ccc(S(=O)(=O)Nc2ccc(OC(F)(F)F)cc2)c2cccnc12 | -4 | 0
CCOc1cc(/C=C2\C(=O)ON=C2C)cc(Cl)c1OCc1ccccc1F | -1 | 96*
CN(CC(=O)Nc1ncc(Br)s1)S(=O)(=O)c1cccs1 | 1 | 23
COc1ccc(Nc2nnc(-c3ccc(C)c(S(N)(=O)=O)c3)c3ccccc23)cc1C(N)=O | -6 | 54*
O=C(O)CCCC(=O)Nc1nc2nccc(-c3ccccc3)n2n1 | -2 | 82*
CCSc1nnc2c(n1)OC(c1cn[nH]c1-c1ccccc1)Nc1ccccc1-2 (centres undefined) | -6 | 7
N#CC1=C(N)Oc2n[nH]c(-c3ccc(Cl)c(Cl)c3)c2C1c1ccc(O)c(O)c1 (centres undefined) | 0 | 99*
O=C(Nc1cccc(Cl)c1)Nc1cccc2cccnc12 | -5 | -2
Cc1ccc(C)c(NCc2ccncc2)c1 | 3 | 2
COc1cccc(C2=NN(C(=O)CN3CCCCC3)C(c3ccccc3C)C2)c1 (centres undefined) | -5 | 61*
CC1=NN(C(=O)COc2ccc(Cl)c(C)c2)C(O)(C(F)(F)F)C1 (centres undefined) | -9 | 20
C=CCNC(=O)C1CC(=O)N(Cc2cc(C(F)(F)F)cc(C(F)(F)F)c2)C1 (centres undefined) | 1 | 1
Cc1nc(O)c(C(c2cccc([N+](=O)[O-])c2)c2c(O)nc(C)[nH]c2=O)c(=O)[nH]1 | 2 | 3
CC(C)n1ccc(C(=O)N(Cc2ccccn2)c2nc3c(Cl)cccc3s2)n1 | 2 | -6
CCOc1ccc(NC(=O)C2CC(=O)N(c3ccc4c(c3)CCN4C(C)=O)C2)cc1 (centres undefined) | -2 | 2
SMILES | Pf apPOL block | mHTT-CaM PPI inh
COc1ccccc1/C=C1/SC(N2CCCC2)=NC1=O | -1 | 8
O=C(NCc1ccco1)Nc1ccc2nc(-c3ccco3)c(-c3ccco3)nc2c1 | -2 | 96*
Cc1cc(C)cc(NC(=O)Cn2[nH]c3c(cnc4ccc(F)cc43)c2=O)c1 | 2 | -9
Cc1cccc(-c2cc(NC(=O)c3ccc([N+](=O)[O-])cc3)n[nH]2)c1 | 1 | 5
COc1ccc(-n2c(C)ccc2C)cc1Cl | -6 | 62*
CC(C)CNC(=O)c1ccn2c(-c3ccccc3Cl)nnc2c1 | -4 | -1
Cc1ccc(S(=O)(=O)NCCC2CCN(C(=O)c3ccc(F)cc3)CC2)cc1C | -3 | 30
COc1ccc2c(c1)c(CN1CCC(C(=O)NCCN(C)Cc3ccccc3)CC1)cn2C | 3 | 8
